Experimental data as given in PubChem BioAssay (Tox21).
Results filed as inconclusive are left out. Activity calls are given as the source filed them. Calls come from the whole dose curve; as a rule, active = well fitted inhibition curve with a large enough effect in the signal ratio in the repeat runs; inconclusive = weak or mixed curves, or effect the other way; inactive = flat fitted curve, though single readings scatter; the % refers to the signal ratio.

assay: qHTS assay for small molecule disruptors of the mitochondrial membrane potential (AID 720635); conditions: HepG2 mitochondrial membrane potential, Mito-MPS dye ratio; series mostly up to 83.2 µM; ratio activity, negative = MMP loss: at the top concentration
Source text: U.S. Tox21 Program National Center for Advancing Translational Sciences [NCATS] NIH Chemical Genomics Center [NCGC] U.S. Environmental Protection Agency [EPA] National Institutes of Environmental Health Sciences [NIEHS] National Toxicology Program [NTP] U.S. Food and Drug Administration [FDA] Tox21 Assay Overview: Mitochondrial membrane potential (MMP), one of the parameters for mitochondrial function, is generated by mitochondrial electron transport chain that creates an electrochemical gradient by a series of redox reactions. This gradient drives the synthesis of ATP, a crucial molecule for various cellular processes. Measuring MMP in living cells is commonly used to assess the effect of chemicals on mitochondrial function. […] The dye accumulates in the mitochondria of healthy cells as aggregates, with red fluorescence. The mitochondrial potential collapses and the dye can no longer accumulate in the mitochondria and remains in the cytoplasm in monomers, with green fluorescence.
Tox21 Assay Protocol Summary: 2,000 HepG2 cells in 5 uL/well were dispensed into black, clear-bottom 1536-well plates using a Multidrop Combi (Thermo Scientific) dispenser. The assay plates were incubated overnight at 37C to allow cells to attach to the wells, followed by the transfer of 23 nL compound or DMSO vehicle by a pin tool (Kalypsys). The plates were incubated for 1 hr at 37C and 5% CO2, followed by the addition of 5 uL of 2X Mito-MPS dye (BD Biosciences) into each well using Flying Reagent Dispenser (Aurora Discovery) and then following 30 min incubation at 37C. Fluorescence intensity (490nm excitation and 535nm emission for monomers; and 540nm excitation and 590nm emissions for aggregates) was measured using an Envision plate reader.
% is set by controls: 0 for no effect and ±100 for the full control effect; potency is the fitted concentration of half-maximal effect.

SMILES | Potency | ratio activity, negative = MMP loss
CN1[C@H]2CC[C@@H]1[C@@H](C(=O)O)[C@@H](OC(=O)c1ccccc1)C2 | inactive | 
c1cc2c(c(NC3=NCCN3)c1)CCCC2 |  | -15.7% (inactive)
S=C(S)N1CCNCC1 |  | -23.3% (inactive)
COC(=O)[C@@H]1[C@H]2CC[C@@H](C[C@H]1OC(=O)c1ccccc1)N2C |  | -10.8% (inactive)
CC(=O)O[C@H]1CC[C@H]2[C@@H]3CCC4=CC(=O)CCC4=C3C=C[C@]12C |  | -24% (inactive)
CNC(C)Cc1ccccc1 (stereo not given) |  | 7.08% (inactive)
CC(=O)OCC(=O)[C@H]1CC[C@H]2[C@@H]3CC[C@H]4C[C@H](O)CC[C@]4(C)[C@H]3C(=O)C[C@]12C |  | 12.2% [at 39.1 µM] (inactive)
N#CC(C#N)=Cc1cc(O)c(O)c(O)c1 | 5.96 µM (active) | 
C=CC[C@]1(O)CC[C@H]2[C@@H]3CCC4=CCCC[C@@H]4[C@H]3CC[C@@]21C | 9.44 µM (active) | 
CCNCC(O)c1cccc(O)c1 (stereo not given) |  | -7.97% [at 39.1 µM] (inactive)
CCCN1CCC[C@H](c2cccc(O)c2)C1 |  | 13% (inactive)
C1CN(P2(N3CC3)=NP(N3CC3)(N3CC3)=NP(N3CC3)(N3CC3)=N2)CCO1 (stereo not given) |  | 2.89% (inactive)
[S]=[Sb](=[S])[S][Sb](=[S])=[S] |  | 11.7% (inactive)
CC(C)C[C@H]1C(=O)N2CCC[C@H]2[C@]2(O)O[C@](NC(=O)[C@@H]3C[C@@H]4c5cccc6[nH]cc(c56)C[C@H]4N(C)C3)(C(C)C)C(=O)N12 |  | -4.59% (inactive)
CCCCCc1cc(O)c2c(c1)OC(C)(C)c1ccc(C)cc1-2 | 1.68 µM (active) | 
CCOc1ccc2c3c1O[C@H]1[C@@H](O)C=C[C@H]4[C@@H](C2)N(C)CC[C@@]341 |  | -28.3% (inactive)
C[C@]12C=CC(=O)C=C1CC[C@@H]1[C@@H]2CC[C@]2(C)OC(=O)CC[C@@H]12 |  | 9.56% (inactive)
C[N+]1(C)[C@@H]2CC[C@H]1CC(OC(=O)c1c[nH]c3ccccc13)C2 (stereo not given in full) |  | -10.5% (inactive)
ClC1=C(Cl)[C@]2(Cl)[C@@H]3[C@@H](Cl)[C@H]4O[C@H]4[C@@H]3C1(Cl)C2(Cl)Cl | 27.3 µM (active) | 
O=C1CN=C(c2ccccc2)c2cc(Cl)ccc2N1 |  | 13% (inactive)

SMILES | Potency | ratio activity, negative = MMP loss
Oc1cc[c]([Hg][Cl])cc1 | 11.9 µM (active) | 
CN1CSC(=S)N(C)C1 |  | -14.3% (inactive)
[H+].[H+].[Hg+2].[O-]B([O-])[O-].[c-]1ccccc1 | 13.9 µM (active) | 
CC1(C)[C@H](C=C(Cl)Cl)[C@H]1C(=O)OCc1c(F)c(F)cc(F)c1F | 22.1 µM (active) | 
CCN1C[C@]2(COC)[C@H](O)C[C@H](OC)[C@@]34[C@@H]5C[C@@]6(O)[C@H](OC(=O)c7ccccc7)[C@@H]5[C@@](OC(C)=O)([C@@H]([C@H](OC)[C@H]23)[C@@H]14)[C@@H](O)[C@@H]6OC |  | -16.1% (inactive)
CCC1(c2ccccc2)C(=O)NC(=O)N(C(=O)c2ccccc2)C1=O (stereo not given) | 23.7 µM (active) | 
CC1COC(Cn2cncn2)(c2ccc(Oc3ccc(Cl)cc3)cc2Cl)O1 (stereo not given) | 61.1 µM (active) | 
CC(=O)Oc1ccc2c3c1O[C@H]1[C@@H](OC(C)=O)C=C[C@H]4[C@@H](C2)N(C)CC[C@@]341 |  | -9.28% [at 95.3 µM] (inactive)
COC(=O)[C@H]1[C@@H](OC(=O)c2ccccc2)C[C@@H]2CC[C@H]1N2C |  | -14.9% (inactive)
C[C@]12CC[C@@H]3c4ccc(OC(=O)N(CCCl)CCCl)cc4CC[C@H]3[C@@H]1CC[C@@H]2OP(=O)(O)O | inactive | 
NCC(O)c1cccc(O)c1 (stereo not given) |  | 13.1% (inactive)
Cc1nnc2n1-c1sc(CCc3ccc(CC(C)C)cc3)cc1C(c1ccccc1Cl)=NC2C (stereo not given) | 21.1 µM (active) | 
O=C1C[C@@H]2OCC=C3CN4CC[C@]56c7ccccc7N1[C@H]5[C@H]2[C@H]3C[C@H]46 (tested in a mixture with another compound) | inactive | 
C[N+]1([O-])[C@@H]2CC[C@H]1CC(OC(=O)C(CO)c1ccccc1)C2 (stereo not given in full) | inactive | 
CN[C@@H](C)Cc1ccccc1 |  | 8.83% (inactive)
CCCCNC(C)(C)[P+](=O)O |  | 8.55% (inactive)
OCC(c1ccc(Cl)cc1)c1ccc(Cl)cc1 | 27.3 µM (active) | 
c1ccc(C2(N3CCCC3)CCCCC2)cc1 | 19.7 µM (active) | 
N#CC1(N2CCCCC2)CCCCC1 |  | 12% (inactive)
O=C(O)/C=C\C(=O)O | inactive | 
